# Results filed as inconclusive are left out. Activity calls are given as the source filed them. The call rests on the fitted dose curve.
# Biological target: Muscarinic acetylcholine receptor M1 (Homo sapiens) (UniProt P11229)
# Assay: Cholinergic receptor muscarinic 1 (CHRM1) small molecule antagonists, cell-based qHTS assay (AID 1963588); further: nearly all actives have a fitted effect of over 40% in size
# Conditions: CHRM1-CHO antagonist mode, calcium flux fluorescence; series mostly up to 61.5 µM; activity, negative = inhibition: at the top concentration
# Description: National Center for Advancing Translational Sciences [NCATS]
# Division of Preclinical Innovation [DPI]
# U.S. Environmental Protection Agency [EPA]
# National Institutes of Environmental Health Sciences [NIEHS]
# National Toxicology Program [NTP]
# U.S. Food and Drug Administration [FDA]
# The CHRM1 is a muscarinic receptor. This receptor plays a crucial role in learning and memory processes and has long been identified as a promising therapeutic target for the improvement of cognitive decline in Alzheimer's disease (AD). The CHRM1-CHO cell line stably expressing human muscarinic acetylcholine receptor M1 (CHRM1) can be used for screening agonists and antagonists of interactions between CHRM1 and its ligands. The CHRM1-CHO Calcium Flux Assay is a homogeneous fluorescence-based assay for detecting the intracellular calcium level using FDSS kinetic plate reader system.
# Tox21 Assay Protocol Summary:
# CHRM1-CHO cells were dispensed at 1000 cells/3uL/well in 1536-well black-clear bottom plates using a Multidrop Dispenser. After the assay plates were incubated at a 37 C/5% CO2 incubator for 18 h, 3 uL of Dye Loading Buffer was transferred to the assay plate by a Flying Reagent Dispenser. The assay plates were incubated at 37 C for 1h. For antagonist mode, 23 nL of compounds dissolved in DMSO, positive controls or DMSO only was transferred to the assay plate by a pin tool. After 5 min incubation at room temperature, 1.5 uL of acetylcholine at 50nM was added to each well. The fluorescence intensity in the plates was measured using FDSS 7000EX kinetic plate reader for 3 min at 1 sec intervals. Each test compound was measured at 15 concentrations in three independent runs.
# On the % scale 0 is the no-effect control and ±100 the full control effect; potency means the concentration at half of the fitted maximal effect.
# Chain of Muscarinic acetylcholine receptor M1 (Homo sapiens) (P11229 whole entry, looked up): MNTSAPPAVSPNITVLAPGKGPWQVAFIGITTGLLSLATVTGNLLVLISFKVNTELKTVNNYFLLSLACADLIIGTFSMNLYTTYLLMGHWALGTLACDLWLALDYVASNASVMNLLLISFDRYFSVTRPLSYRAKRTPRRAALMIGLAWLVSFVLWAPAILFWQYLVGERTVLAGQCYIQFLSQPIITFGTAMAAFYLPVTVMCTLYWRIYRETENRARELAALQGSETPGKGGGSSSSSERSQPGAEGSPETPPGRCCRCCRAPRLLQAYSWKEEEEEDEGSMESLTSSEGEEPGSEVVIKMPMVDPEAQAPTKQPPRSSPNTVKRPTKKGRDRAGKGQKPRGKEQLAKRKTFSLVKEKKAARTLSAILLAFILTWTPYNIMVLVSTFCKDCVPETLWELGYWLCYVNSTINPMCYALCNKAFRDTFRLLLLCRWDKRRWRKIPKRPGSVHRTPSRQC
SMILES,"activity, negative = inhibition",Potency
CCN(CC)c1ccc(N=Nc2ccccc2)cc1,46.4% (inactive),
CC[C@H]1CC[C@H](NCc2cc3c(cc2OC)[C@H]2C[C@H]2C(=O)N3C)[C@H](c2ccccc2)N1,,0.0472 µM (active)
O=C(O)c1cc(Br)c(O)c(Br)c1,-1.3% (inactive),
CCCOC(=O)CCCCC(=O)OCCC,-6.83% (inactive),
Cn1c(=O)c2c(ncn2CCO)n(C)c1=O,-15.1% [at 28.3 µM] (inactive),
OC[C@H]1O[C@@H](OCCc2ccc(O)cc2)[C@H](O)[C@@H](O)[C@@H]1O,-0.243% [at 28.3 µM] (inactive),
CN1CCC(N(Cc2cccs2)c2ccccc2)CC1,-1.74% [at 28.3 µM] (inactive),
CC(=O)Nc1ccc(/C=N/NC(N)=S)cc1,13.9% [at 28.3 µM] (inactive),
Oc1cc2c(cc1O)[C@H]1c3ccc(O)c(O)c3OC[C@@]1(O)C2,-25.8% (inactive),
CC/C(=C(/c1ccc(O)cc1)c1ccc(OCCN(C)C)cc1)c1ccccc1,,13.9 µM (active)
C=C(C)C(=O)OC,3.06% (inactive),
OC[C@H]1O[C@@H]2O[C@H]3[C@H](O)[C@@H](O)[C@@H](O[C@H]4[C@H](O)[C@@H](O)[C@@H](O[C@H]5[C@H](O)[C@@H](O)[C@@H](O[C@H]6[C@H](O)[C@@H](O)[C@@H](O[C@H]7[C@H](O)[C@@H](O)[C@@H](O[C@H]8[C@H](O)[C@@H](O)[C@@H](O[C@H]9[C@H](O)[C@@H](O)[C@@H](O[C@H]1[C@H](O)[C@H]2O)O[C@@H]9CO)O[C@@H]8CO)O[C@@H]7CO)O[C@@H]6CO)O[C@@H]5CO)O[C@@H]4CO)O[C@@H]3CO,30.4% [at 28.3 µM] (inactive),
OC(C#CCN1CCCC1)(c1ccccc1)c1ccccc1,,0.0065 µM (active)
CC1=C(O)C(=O)CO1,-1.1% (inactive),
CC(C)(C)c1ccc(OCC2CO2)cc1 (stereo not given),-17% (inactive),
CCCCCCOC(=O)CC(CC(=O)OCCCCCC)(OC(=O)CCC)C(=O)OCCCCCC,1.99% (inactive),
Cc1ncc(COP(=O)(O)O)c(C=O)c1O,7.48% [at 28.3 µM] (inactive),
CCCCOC(=O)c1ccccc1C(=O)OCC(CC)CCCC (stereo not given),-5.17% (inactive),
CCC(CC)CO,-2.22% (inactive),
C=CC(=O)[O-].C=CC(=O)[O-].[Zn+2],18.1% (inactive),

SMILES,"activity, negative = inhibition",Potency
CC(C)N(c1ccccc1)C(C)C,6.66% (inactive),
Cc1cc(=O)oc2cc(N(C)C)ccc12,-1.05% (inactive),
CCCCCCCCCO,12.7% (inactive),
CCN(Cc1cccnc1)C(=O)c1cccc(Cl)c1[C@]1(C)C(=O)N(Cc2ccc(OC)cc2OC)c2ccc(Cl)cc21,-1.85% (inactive),
Clc1ccc(Nc2nnc(Cc3ccncc3)c3ccccc23)cc1,,18.3 µM (active)
CCCCCCCC#N,27.6% (inactive),
Nc1ccc(N=Nc2ccc(N)cc2)cc1,5.08% [at 28.3 µM] (inactive),
CCCCCCCCCCCCCCCCC(C(=O)O)C(O)(CC(=O)O)C(=O)O (stereo not given),5.19% [at 28.3 µM] (inactive),
COc1cc(C(C)=O)ccc1OCCCN1CCC(c2noc3cc(F)ccc23)CC1,,3.65 µM (active)
CC(C)(C)c1ccc(-c2ccc(C(C)(C)C)cc2)cc1,18.8% (inactive),
COc1cc(Cl)c(OC)cc1N,1.31% (inactive),
CCCCCCOC(=O)c1ccccc1,-10.5% (inactive),
CCCc1ncc(C[n+]2ccccc2C)c(N)n1,-19.7% [at 28.3 µM] (inactive),
O=C(c1ccccc1)c1cc(Cl)ccc1O,,20 µM (active)
CC(=O)c1ccc2c(c1)N(CCCN(C)C)c1ccccc1S2,,0.41 µM (active)
CC(C)OC(=O)CCC(=O)OC(C)C,21.4% (inactive),
CC(C)NCC(O)c1cc(O)cc(O)c1 (stereo not given),1.83% [at 28.3 µM] (inactive),
CC(=O)OCC(=O)[C@@]1(O)[C@H](C)C[C@H]2[C@@H]3CCC4=CC(=O)C=C[C@]4(C)[C@@]3(F)[C@@H](O)C[C@@]21C,0.797% [at 28.3 µM] (inactive),
CC(C)COC(=O)/C=C/c1ccccc1,-14.2% (inactive),
CC(=O)OCC(C)OC(C)=O (stereo not given),-0.245% (inactive),
